Test results taken from PubChem BioAssay (NCATS).
Results filed as inconclusive are left out. The source made the active and inactive calls. Calls follow the shape of the dose curve; as a rule, active = well fitted inhibition curve with a large enough effect; inconclusive = small, poorly fitted or top-dose-only effect; inactive = flat fitted curve, though single readings scatter.

Assays:
Test in all cases: qHTS profiling for inhibitors of Plasmodium falciparum proliferation (AID 504749); also: nearly all actives have a fitted effect of over 60% in size
Conditions in all cases: P. falciparum in erythrocytes, SYBR Green DNA, 72 h; series mostly up to 28.7 µM
CP256 = system: CP256
Procedure, shortened: (§1)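 Three-day growth assay of blood-stage parasites in erythrocytes (0.3% parasitemia, 2.5% hematocrit) at 37 C, 5% CO2, quantified by SYBR Green DNA staining after overnight detergent lysis.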

CP260 = system: CP260
Procedure, shortened: as §1

CP262 = system: CP262
Procedure, shortened: as §1

CP265 = system: CP265
Procedure, shortened: as §1

CP268 = system: CP268
Procedure, shortened: as §1

CP269 = system: CP269
Procedure, shortened: as §1

CP297 = system: CP297
Procedure, shortened: as §1

CP305 = system: CP305
Procedure, shortened: as §1

CP315 = system: CP315
Procedure, shortened: as §1

CP325 = system: CP325
Procedure, shortened: as §1

CP329 = system: CP329
Procedure, shortened: as §1

DFO2036 = system: DFO2036
Procedure, shortened: as §1

DIV14 = system: DIV14
Procedure, shortened: as §1

DIV17 = system: DIV17
Procedure, shortened: as §1

DIV30 = system: DIV30
Procedure, shortened: as §1

Dd2 = system: Dd2
Procedure, shortened: as §1

ECU = system: ECU
Procedure, shortened: as §1

FAB9 = system: FAB9
Procedure, shortened: as §1

HB3 = system: HB3
Procedure, shortened: as §1

JCK = system: JCK
Procedure, shortened: as §1

P93_24 = system: P93_24
Procedure, shortened: as §1

P94_40 = system: P94_40
Procedure, shortened: as §1

PAD = system: PAD
Procedure, shortened: as §1

PC15 = system: PC15
Procedure, shortened: as §1

PC26 = system: PC26
Procedure, shortened: as §1

PC49 = system: PC49
Procedure, shortened: as §1

SC27B = system: SC27B
Procedure, shortened: as §1

TAB113 = system: TAB113
Procedure, shortened: as §1

Measured: Potency

C=C1C(=O)O[C@@H]2[C@@H]1CC/C(C)=C\CC[C@@]1(C)O[C@H]21
inactive: all assays above
